Bfl-1 A1 inh: caspase 3/7 activation in MEF A1-2A-BIM cells, primary screen, A1 inhibitor project, cell-based, luminescence, HTS. Caspase-Glo 3/7 luminescence, 3 h; percent of clofoctol response, vehicle zero. caspase activation, % (test concentration not listed). actives 0.066% (n = 330,000);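 active = over half of replicate activation scores above 10%, or exactly half above 10 with the replicate mean above 10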
AHR activator: AHR activators, primary screen, cell-based, luminescence, luciferase reporter, human; actives 2.5% (n = 320,000); AHR-responsive luciferase reporter cells; activation, % at 5 µM; Aryl hydrocarbon receptor (Homo sapiens), P35869; in the data active = activation above about 47%;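 note: 0% = vehicle wells and 100% = reference agonist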
Target sequence (P35869 whole entry, looked up): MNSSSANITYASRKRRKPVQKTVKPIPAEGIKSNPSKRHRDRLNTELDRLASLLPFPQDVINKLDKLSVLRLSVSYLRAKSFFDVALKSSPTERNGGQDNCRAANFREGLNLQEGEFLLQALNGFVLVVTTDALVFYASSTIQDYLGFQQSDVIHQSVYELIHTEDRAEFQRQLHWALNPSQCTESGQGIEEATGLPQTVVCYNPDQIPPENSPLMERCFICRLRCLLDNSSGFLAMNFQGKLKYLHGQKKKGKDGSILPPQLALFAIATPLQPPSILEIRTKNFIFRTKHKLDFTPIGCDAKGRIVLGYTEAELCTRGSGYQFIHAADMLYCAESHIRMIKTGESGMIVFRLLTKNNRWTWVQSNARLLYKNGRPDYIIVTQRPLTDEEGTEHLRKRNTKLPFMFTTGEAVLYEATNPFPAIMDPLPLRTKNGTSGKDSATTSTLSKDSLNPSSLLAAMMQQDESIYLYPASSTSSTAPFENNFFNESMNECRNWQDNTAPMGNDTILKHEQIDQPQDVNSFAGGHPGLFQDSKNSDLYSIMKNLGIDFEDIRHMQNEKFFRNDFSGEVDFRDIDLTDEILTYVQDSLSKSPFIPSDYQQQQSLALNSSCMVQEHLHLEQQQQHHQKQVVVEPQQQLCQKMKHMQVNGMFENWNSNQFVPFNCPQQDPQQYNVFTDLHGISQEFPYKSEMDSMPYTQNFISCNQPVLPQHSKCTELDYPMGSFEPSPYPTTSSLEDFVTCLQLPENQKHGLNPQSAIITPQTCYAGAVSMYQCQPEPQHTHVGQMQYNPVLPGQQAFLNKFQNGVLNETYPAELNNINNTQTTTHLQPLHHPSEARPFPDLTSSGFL
Efflux pump mplx: inhibitors of Candida efflux pumps in yeast, primary screen, S. cerevisiae, Nile Red, multiplex | S. cerevisiae Candida pump triplex | inhibition, % at 10 µM | actives 0.44% (n = 330,000);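 active = plate passing quality check with inhibition over a set limit, or well fluorescence over plate mean plus 4 SD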;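 note: Nile Red retained in pooled yeast measured as flow cytometry median fluorescence; 0% = buffer negative control and 100% = Enniatin B positive control; higher means more Nile Red kept so more efflux inhibition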
Mot1-301 SUMO: yeast Mot1-301 growth rescue at high temperature, primary screen, SUMOylation pathway inhibitor project, S. cerevisiae, ATP luminescence, 38.5C; growth rescue, % at 18.8 µM; AID 2716, 2010; actives 1% (n = 320,000); S. cerevisiae Mot1-301 growth rescue; percent above DMSO median, 100 means doubled;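 active = every valid replicate shows activation above 250% relative to neutral control wells; inactive = the rest, any valid replicate at or below 250%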;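 note: OY570 slx delta 5 strain wells were the positive control but not used for scaling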
VLA-4 inh: inhibition in human VLA-4 binding assay, primary screen, VLA-4 allosteric modulator project, MLPCN library, flow cytometry, VLA-4 expressing cells. Integrin alpha-4 (Homo sapiens), P13612. ligand binding flow cytometry. inhibition, % (about 7 µM as worked out from the volumes in the protocol). actives 0.2% (n = 330,000). AID 2557, 2010; in the data active = inhibition above about 50%
ALR H2O2 inh: inhibitors of human ALR sulfhydryl oxidase, primary screen, biochemical, H2O2 detection, HRP-luminol luminescence, single point | FAD-linked sulfhydryl oxidase ALR (Homo sapiens), P55789 | inhibition, % (concentration not given with the values) | purified ALR, DTT oxidation | actives 3.8% (n = 290,000);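 active = mean replicate inhibition above about 79%, with every replicate also reaching it, limit read from the data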
Active calls of the source: *. Most compounds without a hit are left out; they make up all but 7.2% or so of the library.

Cc1cc(C(=O)COc2cc(F)ccc2[N+](=O)[O-])c(C)n1C1CC1 was read as Bfl-1 A1 inh 0.8, AHR activator 76.5*, Efflux pump mplx 0.0, Mot1-301 SUMO 8.4, VLA-4 inh 11.8 and ALR H2O2 inh -2.4.
Screening O=C1CCC(=O)N1c1ccc(CSc2nc3ccccc3[nH]2)cc1 returned Bfl-1 A1 inh -0.5, AHR activator 7.0, Efflux pump mplx 0.0, Mot1-301 SUMO 32.6, VLA-4 inh 3.2 and ALR H2O2 inh 98.8*.
Screening COc1ccc2c(c1OC)C(=O)OC2Nc1nc(-c2cc3cc([N+](=O)[O-])ccc3oc2=O)cs1 (stereo not drawn) returned Bfl-1 A1 inh 0.3, AHR activator -4.2, Efflux pump mplx -0.3, Mot1-301 SUMO 2.3, VLA-4 inh 0.2 and ALR H2O2 inh 17.0.
For O=C(NNC1CC(=O)N(c2ccccc2)C1=O)c1ccco1 (stereo not drawn) the results were Bfl-1 A1 inh -0.1, AHR activator -0.9, Efflux pump mplx -0.1, Mot1-301 SUMO 9.6, VLA-4 inh 3.4 and ALR H2O2 inh 21.1.
`CCOc1cc(/C=C/c2ccc3cccc([N+](=O)[O-])c3n2)ccc1O` gave Bfl-1 A1 inh 0.4, AHR activator 2.8, Efflux pump mplx 0.2, Mot1-301 SUMO 7.0, VLA-4 inh 3.0 and ALR H2O2 inh 93.6*.
`O=[N+]([O-])c1ccc(-c2cn3ccccc3n2)cc1` gave Bfl-1 A1 inh -7.1, AHR activator -1.6, Efflux pump mplx -0.2, Mot1-301 SUMO -1.4 and VLA-4 inh -0.7.
Screening O=C(CCc1ccccc1)NNC(=S)NC(=O)c1ccccc1 returned Bfl-1 A1 inh -0.9, AHR activator 2.8, Efflux pump mplx 0.1, Mot1-301 SUMO -9.5, VLA-4 inh 0.6 and ALR H2O2 inh 97.6*.
`COc1cccc(/C=N/N2C(=O)CSC2=S)c1O` gave Bfl-1 A1 inh -3.2, AHR activator 5.7, Efflux pump mplx 0.1, Mot1-301 SUMO -15.2, VLA-4 inh -4.4 and ALR H2O2 inh 97.8*.
CN(C)C(=O)[C@H]1C[C@H]1[C@@H](O)[C@H](CO)NC(=O)[C@H](COCc1ccccc1)NC(=O)OC(C)(C)C was read as Bfl-1 A1 inh -0.5, AHR activator 0.9, Efflux pump mplx -0.2, Mot1-301 SUMO -5.0, VLA-4 inh 23.2 and ALR H2O2 inh 0.3.
CCCCC(=O)N(Cc1nc2sc(C)c(C)c2c(=O)[nH]1)C1CCCC1 was read as Bfl-1 A1 inh -0.4, AHR activator 7.2, Efflux pump mplx 0.2, Mot1-301 SUMO active, VLA-4 inh -2.8 and ALR H2O2 inh -8.8.
`Cc1cnccc1CN(C)Cc1cn(C)nc1-c1cccc(Cl)c1` gave Bfl-1 A1 inh 0.5, AHR activator 67.0*, Efflux pump mplx 0.0, Mot1-301 SUMO -9.0 and VLA-4 inh 9.2.
COC(=O)/C=C/c1c(C)[nH]c(=O)[nH]c1=O was read as Bfl-1 A1 inh -0.1, AHR activator 3.5, Efflux pump mplx 0.0, Mot1-301 SUMO -45.3, VLA-4 inh 3.6 and ALR H2O2 inh -3.5.
For CC1CCc2sc3c(c2C1)c(=O)n(CC(=O)O)c(=O)n3Cc1ccc(Cl)cc1 (stereo not drawn) the results were Bfl-1 A1 inh 0.1, AHR activator 7.4, Efflux pump mplx 0.2, Mot1-301 SUMO 34.4 and VLA-4 inh 18.1.
`Cn1c(CNc2nc3ccccc3n2CCN2CCCCC2)nc2ccccc21` gave Bfl-1 A1 inh 0.8, AHR activator 4.9, Efflux pump mplx 0.1, Mot1-301 SUMO 1.3, VLA-4 inh 3.4 and ALR H2O2 inh -7.5.
`CC(=O)N1CCN(c2ccc(NCc3ccco3)cc2)CC1` gave Bfl-1 A1 inh 1.2, AHR activator 3.6, Efflux pump mplx -0.1, Mot1-301 SUMO 0.6, VLA-4 inh 12.6 and ALR H2O2 inh 99.0*.
Screening COc1ccc(NC2c3ccccc3C(=O)N2c2cccnc2)cc1 (stereo not drawn) returned Bfl-1 A1 inh -0.2, AHR activator 2.6, Efflux pump mplx 0.0, Mot1-301 SUMO -12.7, VLA-4 inh -5.4 and ALR H2O2 inh 88.3*.
Cc1ccc(S(=O)(=O)N2CCC(C(=O)NNC(=O)C3CC3)CC2)cc1Cl was read as Bfl-1 A1 inh 0.0, AHR activator 0.7, Efflux pump mplx -0.1, Mot1-301 SUMO -7.1, VLA-4 inh -10.8 and ALR H2O2 inh -10.9.

High-throughput results from PubChem BioAssay.
